Where “and” joins values, the source holds several entries; their conditions need not be identical. Identical values can stand only once. This is part of a sample that, as a whole, favours compounds with a hit. Of some 83,000 tested, about 20% had one in any assay.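 Method: cells in 96-well plates; compound added at one concentration; 48 h incubation; percent growth measured; values under 10 scored active.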 Calls of active or inactive are those of the source.

What all share (assay): NCI-60 one-dose screen, 48 h (100 = growth as untreated, 0 = no growth, -100 = all killed)
One test deals with RPMI-8226 leukemia. The settings on record: 10 µM unless noted.
The test system of another test is OVCAR-8 ovarian. The settings on record: 10 µM unless noted.
A further test relates to OVCAR-5 ovarian. The note with it: 10 µM unless noted.
The test system of the next test is OVCAR-4 ovarian. The settings on record: 10 µM unless noted.
The test system of a further test is SK-OV-3 ovarian. The settings on record: 10 µM unless noted.
A further test has as its system IGROV1 ovarian. The note with it: 10 µM unless noted.
A further test relates to OVCAR-3 ovarian. The note with it: 10 µM unless noted.
In another test the test system is HS 578T breast. The note with it: 10 µM unless noted.
The test system of a further test is NCI/ADR-RES ovarian. The settings on record: 10 µM unless noted.
In a further test the test system is T-47D breast. The note with it: 10 µM unless noted.
The next test deals with BT-549 breast. The note with it: 10 µM unless noted.
The next test has as its system MDA-MB-435 melanoma. The settings on record: 10 µM unless noted.
Another test concerns SW-620 colon. The settings on record: 10 µM unless noted.
The test system of another test is HCT-116 colon. The note with it: 10 µM unless noted.
For a further test, the system named is HCC-2998 colon. The note with it: 10 µM unless noted.
The test system of another test is KM12 colon. The settings on record: 10 µM unless noted.
The next test has as its system MCF7 breast.

As to `COC(=O)c1nc(=S)[nH]c(C(=O)OC)c1C(=O)c1ccccc1`, the growth with RPMI-8226 leukemia is 107% (inactive); with OVCAR-8 ovarian, 110% (inactive); with OVCAR-5 ovarian it was 106% (inactive); in the test on OVCAR-4 ovarian it was 106% (inactive); in the test with SK-OV-3 ovarian, 111% (inactive); in the test on IGROV1 ovarian, 101% (inactive). Moreover, the growth with OVCAR-3 ovarian is 112% (inactive); in the test on HS 578T breast, 99% (inactive); in the test on NCI/ADR-RES ovarian it was 108% (inactive); in the test on T-47D breast, 107% (inactive); with BT-549 breast it was 124% (inactive); in the test with MDA-MB-435 melanoma, 107% (inactive). Further, the growth in the test on SW-620 colon is 108% (inactive); in the test on HCT-116 colon, 126% (inactive); with HCC-2998 colon, 116% (inactive); in the test on KM12 colon it was 114% (inactive).
Take `CCNC1=CC(=O)c2ncccc2C1=O`: the growth with RPMI-8226 leukemia was 66.4% (inactive); with OVCAR-8 ovarian, 51.9% (inactive); in the test with OVCAR-5 ovarian, -53.7% (active); with OVCAR-4 ovarian, 47.1% (inactive); with SK-OV-3 ovarian, 73.5% (inactive); in the test on IGROV1 ovarian, 63.2% (inactive). In addition, the growth in the test on OVCAR-3 ovarian is 1.49% (active); in the test with HS 578T breast it was -15.9% (active); in the test on NCI/ADR-RES ovarian, 56% (inactive); with T-47D breast, 86.1% (inactive); with BT-549 breast it was -27.8% (active); in the test with MDA-MB-435 melanoma, -91.7% (active). In addition, the growth with SW-620 colon is 13.8% (inactive); with HCT-116 colon, 2.73% (active); in the test with HCC-2998 colon, 29.8% (inactive); in the test on KM12 colon, 48.2% (inactive).
For `CCOC(=O)c1ccc(C(=N)N)cc1`, the growth in the test with OVCAR-8 ovarian was 105% (inactive); in the test with OVCAR-5 ovarian, 120% (inactive); in the test with OVCAR-4 ovarian, 107% (inactive); with SK-OV-3 ovarian, 108% (inactive); in the test on IGROV1 ovarian it was 107% (inactive); in the test with OVCAR-3 ovarian, 102% (inactive). The growth with HS 578T breast was 73.8% (inactive); in the test on NCI/ADR-RES ovarian it was 100% (inactive); in the test on T-47D breast, 105% (inactive); with BT-549 breast, 119% (inactive); in the test with MDA-MB-435 melanoma, 109% (inactive); in the test on MCF7 breast (10 µM unless noted) it was 95.3% (inactive). In addition, the growth in the test with HCT-116 colon is 106% (inactive); in the test on HCC-2998 colon, 103% (inactive); in the test on KM12 colon it was 109% (inactive).
With `CC1(CO)CCCC1NCCNC1CCCC1(C)CO` (configuration not stated), the growth is 102% (inactive) and 97% (inactive) in the test on RPMI-8226 leukemia; 97.8% (inactive) and 102% (inactive) with OVCAR-8 ovarian; 110% (inactive) and 98.9% (inactive) in the test on OVCAR-5 ovarian; 90.4% (inactive) and 101% (inactive) with OVCAR-4 ovarian; 111% (inactive) and 101% (inactive) in the test on SK-OV-3 ovarian; 115% (inactive) and 107% (inactive) in the test with IGROV1 ovarian. The growth is 128% (inactive) and 112% (inactive) with OVCAR-3 ovarian; 112% (inactive) and 106% (inactive) in the test on HS 578T breast; 105% (inactive) and 107% (inactive) with NCI/ADR-RES ovarian; 97.8% (inactive) and 106% (inactive) in the test on T-47D breast; 98.7% (inactive) and 113% (inactive) in the test with BT-549 breast; 98.4% (inactive) and 102% (inactive) in the test with MDA-MB-435 melanoma. Also, the growth in the test on HCT-116 colon is 88.6% (inactive) and 102% (inactive); in the test on HCC-2998 colon it was 99.4% (inactive) and 118% (inactive); in the test with KM12 colon, 122% (inactive) and 100% (inactive).
As to `Nc1nc(=S)c2[nH]cnc2[nH]1`, the growth in the test with RPMI-8226 leukemia is 1.54% (active) and -23.5% (active); in the test with OVCAR-8 ovarian it was 12% (inactive); in the test with OVCAR-5 ovarian, -30.1% (active); in the test on OVCAR-4 ovarian it was 25.1% (inactive) and 44% (inactive); in the test on SK-OV-3 ovarian it was 5.43% (active) and 6.69% (active); in the test with IGROV1 ovarian it was 27.3% (inactive) and 36.7% (inactive). For the same molecule, the growth in the test on OVCAR-3 ovarian is -20.3% (active) and 11.4% (inactive); in the test with HS 578T breast it was 54.1% (inactive); in the test on NCI/ADR-RES ovarian it was 18.2% (inactive) and -50.1% (active); in the test on T-47D breast, 12.3% (inactive) and 5.25% (active); with BT-549 breast, 30.7% (inactive) and 19.5% (inactive); with MDA-MB-435 melanoma, 12.3% (inactive) and 5.49% (active). Besides, the growth is 8.17% (active) and -0.975% (active) with MCF7 breast (10 µM); -5.31% (active) and -50.8% (active) with MCF7 breast (250 µM); 9.54% (active) and -8.26% (active) in the test on HCT-116 colon; 6.28% (active) with HCC-2998 colon; 10.1% (inactive) and 11.5% (inactive) in the test with KM12 colon.
With `CCCC(=O)Oc1ccc2ccccc2c1`, the growth with OVCAR-8 ovarian was 94.6% (inactive); in the test on OVCAR-5 ovarian, 117% (inactive); in the test on OVCAR-4 ovarian it was 105% (inactive); in the test on SK-OV-3 ovarian it was 91.8% (inactive); with IGROV1 ovarian it was 106% (inactive); in the test on OVCAR-3 ovarian it was 113% (inactive). For the same molecule, the growth is 92.7% (inactive) in the test with HS 578T breast; 102% (inactive) in the test on NCI/ADR-RES ovarian; 92.2% (inactive) with T-47D breast; 106% (inactive) with MDA-MB-435 melanoma; 92.1% (inactive) in the test with SW-620 colon; 101% (inactive) with HCT-116 colon. Moreover, the growth is 97.9% (inactive) in the test with HCC-2998 colon and 113% (inactive) in the test on KM12 colon.
In the case of `N=C(N)N1CCc2ccccc2C1`, the growth in the test on RPMI-8226 leukemia is 74.5% (inactive) and 80.8% (inactive); in the test with OVCAR-8 ovarian it was 89.9% (inactive) and 103% (inactive); in the test with OVCAR-5 ovarian, 88.4% (inactive); in the test with OVCAR-4 ovarian, 95.4% (inactive) and 117% (inactive); in the test on SK-OV-3 ovarian, 101% (inactive) and 107% (inactive); in the test on IGROV1 ovarian, 102% (inactive). Besides, the growth in the test on OVCAR-3 ovarian is 104% (inactive) and 101% (inactive); in the test on HS 578T breast it was 85.9% (inactive) and 98.4% (inactive); with NCI/ADR-RES ovarian, 92.9% (inactive) and 114% (inactive); in the test on T-47D breast it was 86.2% (inactive) and 101% (inactive); with BT-549 breast it was 84.4% (inactive) and 103% (inactive); in the test with MDA-MB-435 melanoma it was 96% (inactive) and 95.6% (inactive). Also, the growth is 94.5% (inactive) and 88.1% (inactive) in the test with SW-620 colon; 106% (inactive) and 104% (inactive) with MCF7 breast (10 µM unless noted); 94.7% (inactive) and 102% (inactive) in the test on HCT-116 colon; 83.2% (inactive) and 99.2% (inactive) with HCC-2998 colon; 92.6% (inactive) and 94% (inactive) in the test on KM12 colon.
For the molecule `Cc1c(Cl)c(C)c(Cc2c(C)c(Cl)c(C)c(Cl)c2O)c(O)c1Cl`, the growth in the test on RPMI-8226 leukemia is 10% (inactive); with OVCAR-8 ovarian, 11.4% (inactive); in the test on OVCAR-5 ovarian it was 45.6% (inactive); in the test on OVCAR-4 ovarian, 13.9% (inactive); in the test with SK-OV-3 ovarian it was -6.21% (active); in the test on IGROV1 ovarian, 38.8% (inactive). Further, the growth in the test with OVCAR-3 ovarian is 5.17% (active); in the test on HS 578T breast, 12.1% (inactive); in the test on NCI/ADR-RES ovarian, -3.46% (active); in the test with T-47D breast, 1.53% (active); in the test on BT-549 breast it was 22.6% (inactive); in the test with MDA-MB-435 melanoma, 7.62% (active). Moreover, the growth with SW-620 colon is 17.1% (inactive); in the test on MCF7 breast (10 µM unless noted) it was 1.6% (active); in the test on HCT-116 colon, 3.19% (active); in the test on HCC-2998 colon, 25.7% (inactive); with KM12 colon, 15.7% (inactive).

(Values after PubChem BioAssay (NCI).)
